# Values joined by “and” are separate entries in the source; they are usually repeats but may differ in a detail not shown here. Equal entries are not always repeated. Where a structure was tested more than once in an assay, its records may differ in their call. Active and inactive are the calls of the source. Unless noted, no rule for the calls is given here.
# What was measured:
# [1] = HepG2 liver cancer cell viability effects, profiling panel, resazurin fluorescence, 24 h, PK04 Diversity Set (AID 1172); conditions: higher = more signal; also: test concentration not given here
# [2] = basal S. cerevisiae growth modulation, no modifier, primary screen, OD600, strain BY4716, 24 h, basal condition (AID 1173); conditions: OD600, 24 h, higher = more signal, called active from +8 up or from −8 down
# [3] = MM1S myeloma cell viability, profiling panel, resazurin fluorescence, basal, 24 h, PK04 Diversity Set (AID 1174); conditions: higher = more signal, called active from +8 up or from −8 down;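 also: MM1S multiple myeloma cell line; test concentration not given here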
# [4] = target: Dihydroorotate dehydrogenase (quinone), mitochondrial (Plasmodium falciparum (isolate 3D7)) (UniProt Q08210); assay: PfDHODH enzyme inhibitors, primary screen, biochemical, C-terminal His tag, absorbance 600 nm (AID 1175); conditions: DCIP absorbance 600 nm, higher = more signal, called active from +8 up or from −8 down;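 also: recombinant parasite enzyme with a five histidine tag at its C terminus; test concentration not given here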
# Sequence of Dihydroorotate dehydrogenase (quinone), mitochondrial (Plasmodium falciparum (isolate 3D7)) (Q08210 whole entry, looked up): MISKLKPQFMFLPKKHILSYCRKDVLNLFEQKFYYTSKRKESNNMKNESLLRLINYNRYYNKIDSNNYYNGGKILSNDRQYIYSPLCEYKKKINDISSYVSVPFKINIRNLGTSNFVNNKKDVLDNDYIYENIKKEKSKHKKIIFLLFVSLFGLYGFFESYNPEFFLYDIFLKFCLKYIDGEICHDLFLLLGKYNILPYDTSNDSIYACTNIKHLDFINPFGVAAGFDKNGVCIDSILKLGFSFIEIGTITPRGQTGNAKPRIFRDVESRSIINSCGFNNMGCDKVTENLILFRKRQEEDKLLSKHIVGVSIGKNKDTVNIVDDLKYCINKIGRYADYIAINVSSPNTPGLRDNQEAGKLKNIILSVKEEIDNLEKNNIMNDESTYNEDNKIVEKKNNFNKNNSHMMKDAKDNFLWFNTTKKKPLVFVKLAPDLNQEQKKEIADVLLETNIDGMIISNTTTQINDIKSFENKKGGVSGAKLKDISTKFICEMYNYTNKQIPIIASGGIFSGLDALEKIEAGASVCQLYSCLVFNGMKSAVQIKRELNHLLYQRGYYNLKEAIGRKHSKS
# [5] = P. aeruginosa biofilm formation inhibitors, primary screen, strain PAO1, LB-PBS medium, absorbance 600 nm (AID 1176); also: test concentration not given here; conditions: P. aeruginosa PAO1 growth/biofilm, A600, 12 h; higher = more signal
# [6] = S. cerevisiae RM11-1a growth modifiers, primary screen, strain RM11-1a, OD600, basal, 24 h (AID 1177); conditions: OD600, 24 h, higher = more signal, called active from +8 up or from −8 down;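 also: cultures grown under basal conditions with no added stressor; test concentration not given here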
# [7] = E. coli acrAB mutant growth effects, primary screen, E. coli filamentation inducers, strain DRC39, OD650, 24 h (AID 1178); conditions: higher = more signal, called active from +8 up or from −8 down;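 also: growth measured as culture turbidity by optical density at 650 nm; test concentration not given here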
# [8] = E. coli acrAB mutant growth effects, primary screen, E. coli filamentation inducers, strain DRC39, OD650, 48 h (AID 1179);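 also: screen aims at cell division blockers that make cells filament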; conditions: E. coli DRC39 delta-acrAB growth, higher = more signal, called active from +8 up or from −8 down
# [9] = RPMI8226 myeloma cell viability, profiling panel, resazurin fluorescence, basal, 24 h, PK04 Diversity Set (AID 1180); conditions: higher = more signal;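 also: RPMI8826 multiple myeloma cell line at 5000 cells per well; test concentration not given here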
# [10] = target: E3 ubiquitin-protein ligase XIAP (Homo sapiens) (UniProt P98170); assay: XIAP binders, primary screen, biophysical, small-molecule microarray, fluorescence 635 nm (AID 1181); conditions: small-molecule microarray binding, higher = more signal;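 also: score merges 667 nm emission and signal to noise over triplicate slides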
# Sequence of E3 ubiquitin-protein ligase XIAP (Homo sapiens) (P98170 whole entry, looked up): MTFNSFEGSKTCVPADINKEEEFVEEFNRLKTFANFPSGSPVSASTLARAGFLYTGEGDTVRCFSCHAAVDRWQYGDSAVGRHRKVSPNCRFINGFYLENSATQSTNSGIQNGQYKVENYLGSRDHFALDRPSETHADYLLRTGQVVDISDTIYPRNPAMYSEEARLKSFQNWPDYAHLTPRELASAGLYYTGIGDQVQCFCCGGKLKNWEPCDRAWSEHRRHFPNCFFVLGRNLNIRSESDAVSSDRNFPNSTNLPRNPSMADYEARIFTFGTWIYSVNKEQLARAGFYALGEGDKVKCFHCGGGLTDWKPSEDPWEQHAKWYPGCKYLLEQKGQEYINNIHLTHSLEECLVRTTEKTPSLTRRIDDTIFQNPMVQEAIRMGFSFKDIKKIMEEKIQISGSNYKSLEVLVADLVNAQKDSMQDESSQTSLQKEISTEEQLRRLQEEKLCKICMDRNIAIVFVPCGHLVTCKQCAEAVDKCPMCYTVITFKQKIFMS
Compound,z-score [1],z-score [2],z-score [3],composite z-score [4],z-score [5],z-score [6],z-score [7],z-score [8],z-score [9],composite z-score [10]
C=CCN(C(=O)C(c1cccs1)N(C(=O)/C=C\C(=O)O)C(C)(C)CO)c1ccc(OC)cc1 (stereo not given),0.916 and 0.892,-2.66 (inactive) and -1.93 (inactive),1.41 (inactive) and 0.788 (inactive),-1.46 (inactive) and -1.61 (inactive),0.659 (inactive),-4.37 (inactive) and -2.5 (inactive),1.81 (inactive) and 1.92 (inactive),2.23 (inactive) and 2.15 (inactive),0.402 and 0.207,-0.102 and 0.214
CC(=O)OC[C@H]1O[C@H](C#CC(C)(C)C)C=C[C@@H]1OC(C)=O,-0.374,-0.854 (inactive),-0.756 (inactive),-0.187 (inactive),-0.151 (inactive),-0.066 (inactive),0.545 (inactive),0.221 (inactive),-0.26,0.0237
CC(C)C(=O)N[C@@H]1CCCN1C(=O)C=Cc1ccccc1,-0.0786,-1.17 (inactive),-0.0492 (inactive),-1.3 (inactive),0.286 (inactive),-1.19 (inactive),0.595 (inactive),-0.0803 (inactive),0.227,-0.113
CCOC(=O)[C@@H]1CC=C2CC1C(=O)N1CCC[C@@H]1[C@H]2O[Si](C)(C)C(C)(C)C (stereo not given in full),-0.464 and 1.65,0.0163 (inactive) and -8.53 (active),-0.226 (inactive) and 1.07 (inactive),-0.259 (inactive) and -0.198 (inactive),-0.0825 (inactive) and -0.377 (inactive),-1.35 (inactive) and 0.069 (inactive),0.03 (inactive) and 0.867 (inactive),0.262 (inactive) and -0.586 (inactive),-0.516 and 0.845,-0.343 and -0.171
C=CCN(CCCC)C(=O)C(c1cccs1)N(CCOCCO)C(=O)/C=C\C(=O)O (stereo not given),-0.313 and -1.09,-0.8 (inactive) and 0.678 (inactive),-0.0247 (inactive) and -0.0815 (inactive),-1.49 (inactive) and -0.811 (inactive),0.0126 (inactive) and 0.177 (inactive),-1.34 (inactive) and -1.13 (inactive),0.423 (inactive) and 0.0136 (inactive),0.629 (inactive) and 0.633 (inactive),0.0517 and 0.181,-0.352 and -0.234
C=C[C@H](C)[C@@H](O)c1ccc(OCCO)cc1,0.0272 and -0.227,-1.41 (inactive) and -2.08 (inactive),-0.246 (inactive) and -0.5 (inactive),0.14 (inactive) and -0.263 (inactive),0.684 (inactive) and 0.486 (inactive),-0.371 (inactive) and 0.526 (inactive),-0.748 (inactive) and 0.371 (inactive),-0.902 (inactive) and 0.418 (inactive),0.0577 and -0.603,0.074 and 0.18
C=CCN(Cc1ccccc1)C(=O)C1N(c2ccc(CCO)cc2)C(=O)C2C(C(=O)O)C3C=CC21O3 (stereo not given),-1.09 and -0.194,-0.627 (inactive) and -0.3 (inactive),-0.724 (inactive) and -1.11 (inactive),0.79 (inactive) and 0.0901 (inactive),0.0279 (inactive) and 0.345 (inactive),0.345 (inactive) and -0.744 (inactive),0.522 (inactive) and 0.134 (inactive),0.0943 (inactive) and -0.178 (inactive),-0.821 and -0.623,-0.0629 and -0.365
CCCNC(=O)OC[C@H]1O[C@H](CCON=C(C)CCC(=O)OC[C@H]2O[C@H](C#Cc3ccccc3)C=C[C@@H]2Oc2ccc(C)cc2)C=C[C@@H]1Oc1ccc(OC)cc1,0.462,0.889 (inactive),-0.0269 (inactive),-0.754 (inactive),-0.066 (inactive),0.432 (inactive),0.715 (inactive),0.565 (inactive),0.75,0.0408
Cc1ccc(S(=O)(=O)OC[C@@H]2CN3[C@@H](CC[C@@H](C)[C@@H]3c3ccc(Br)cc3)C(=O)O2)cc1,-0.928 and 0.711,0.212 (inactive) and 0.117 (inactive),0.0032 (inactive) and 0.781 (inactive),-0.559 (inactive) and 0.188 (inactive),0.487 (inactive) and -0.139 (inactive),-0.0273 (inactive) and 0.72 (inactive),0.393 (inactive) and -1.04 (inactive),0.521 (inactive) and -0.956 (inactive),-0.109 and 0.607,1.69 and -0.0599
CCCC[C@@H]1CN2[C@@H](CC[C@@H](C)[C@@H]2c2ccc(Br)cc2)C(=O)O1,-0.175 and 0.523,-1.57 (inactive) and -1.39 (inactive),0.0509 (inactive) and 0.231 (inactive),0.466 (inactive) and -0.248 (inactive),-0.221 (inactive) and -0.175 (inactive),0.229 (inactive) and -0.0641 (inactive),0.777 (inactive) and 0.606 (inactive),0.535 (inactive) and -1.07 (inactive),0.387 and 0.756,0.0537 and -0.185
COc1ccc(-c2ccc3c(n2)CCCN3CC(O)CN2CCCc3nc(-c4ccc(Br)cc4)ccc32)cc1 (stereo not given),-0.721 and 0.465,-4.64 (inactive) and -1.56 (inactive),-0.791 (inactive) and -0.334 (inactive),0.0106 (inactive) and 0.0126 (inactive),-0.139 (inactive) and -0.245 (inactive),0.665 (inactive) and 0.0647 (inactive),0.336 (inactive) and 0.725 (inactive),0.191 (inactive) and 0.761 (inactive),-0.286 and -0.439,1.04 and 0.94
COc1ccc(O[C@H]2C=C[C@@H](c3ccccc3)O[C@@H]2COC(=O)CCC(C)=NO[C@H](C)c2cn([C@H](CO)Cc3ccccc3)nn2)cc1,0.327 and 0.346,0.496 (inactive) and 1.83 (inactive),0.149 (inactive) and -0.116 (inactive),0.899 (inactive) and -0.413 (inactive),-1.31 (inactive) and -0.491 (inactive),0.581 (inactive) and 1.67 (inactive),0.521 (inactive) and 0.693 (inactive),-0.313 (inactive) and 0.596 (inactive),0.651 and 0.198,-0.252 and -0.188
C=CCN(CCCCC)C(=O)C1N(CCCCCCO)C(=O)C2C(C(=O)O)C3C=CC21O3 (stereo not given),-0.382 and -0.569,-0.0594 (inactive) and -0.411 (inactive),-0.847 (inactive) and -0.718 (inactive),0.0615 (inactive) and -0.082 (inactive),0.0809 (inactive) and -0.966 (inactive),-0.42 (inactive) and -0.52 (inactive),0.554 (inactive) and -0.272 (inactive),0.44 (inactive) and -0.188 (inactive),-0.772 and -0.735,-0.152 and 0.0785
C=CCN(C(=O)C1N(CCOCCO)C(=O)C2C(C(=O)O)C3C=CC21O3)c1ccc(OC)cc1 (stereo not given),0.0057 and 0.18,-0.174 (inactive) and -0.731 (inactive),0.267 (inactive) and -0.0413 (inactive),-0.511 (inactive) and -4.53 (inactive),-0.276 (inactive) and -0.0963 (inactive),-0.478 (inactive) and -0.298 (inactive),0.556 (inactive) and 1.24 (inactive),0.2 (inactive) and 0.638 (inactive),-0.0424 and 0.0858,0.0637 and 0.0264
C=CCN(C(=O)C(c1cccs1)N(C(=O)/C=C\C(=O)O)c1ccc(CCO)cc1)c1ccc(OC)cc1 (stereo not given),0.495 and -0.158,-1.66 (inactive) and -1.5 (inactive),0.777 (inactive) and 0.249 (inactive),-1.09 (inactive) and -4.45 (inactive),0.413 (inactive) and -0.497 (inactive),-0.405 (inactive) and 0.127 (inactive),1 (inactive) and 0.244 (inactive),0.78 (inactive) and 0.864 (inactive),0.32 and 0.335,0.184 and 0.284
CO[C@H]1COC(=O)CC=C[C@@H](C)COC(=O)[C@@H](OCc2ccccc2)C=C[C@@H]1C,0.537,-1.93 (inactive),0.155 (inactive),-0.825 (inactive),-0.72 (inactive),-0.78 (inactive),0.84 (inactive),0.929 (inactive),0.142,-0.245

# Reference: PubChem BioAssay
